# This is a sample that favours compounds with a hit; in the whole collection about 7.4% have one here.
# NOMO-1 viab – STK33 inhibitor candidate reducing NOMO-1 cell viability | 7.5% of 37,000 active | inhibition, % (no concentration beside the values) | NOMO-1 AML viability, CellTiter-Glo luminescence, 72 h; in the data active = inhibition above about 80%; inconclusive = no clear call, values can overlap the other calls
# MITF inhib – MITF inhibition | inhibition, % (no concentration beside the values) | 0.28% of 37,000 active | TRPM1 promoter luciferase, luminescence, 24 h; in the data active = inhibition above about 85%; inconclusive = no clear call, values can overlap the other calls; inactive = below about 68%;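 note: human melanocyte line stably carrying TRPM1 promoter luciferase reporter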
# PD-1 reversal – activators reversing PD-1 mediated T-cell inhibition; primary human CD4 T cells, PD-L1 beads, CellTiter-Glo 96 h; activation, % (no concentration beside the values); 29,000 tested, under 10 active; AID 2316; call rule not given here;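 note: 0% = median vehicle wells and 100% = positive control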
# Hedgehog inh – blocks Sonic Hedgehog signaling | AID 2313 | inhibition, % (no concentration beside the values) | 2.1% of 22,000 active | Shh-LIGHT2 Gli-luciferase reporter, 30 h;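 active = mean inhibition across valid replicates above about 65%, limit read from the data; inconclusive = mean under the limit, yet half or more replicates past it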;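 note: pathway switched on by Shh-conditioned medium diluted 1 in 25 in low serum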
# YB-1 expr inh – YB-1 expression inhibition; U2OS, qRT-PCR YB-1 vs CDIP delta delta Cp, 16 h; active compounds read high; zero = DMSO, each unit about twofold; delta delta Cp (YB-1 minus CDIP) (concentration not given with the values); 0.37% of 30,000 active;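 active = delta delta Cp rounded down to an integer at or above 3, about 3 SD of DMSO wells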;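 note: higher means less YB-1 transcript or more CDIP transcript relative to DMSO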
# * hit, by the source's call; u = inconclusive; x = no result given.
SMILES,NOMO-1 viab,MITF inhib,PD-1 reversal,Hedgehog inh,YB-1 expr inh
CC1C[C@@]23CC4C(C)(C)[C@@]5(C[C@]4(CN2C1=O)N(C)C3=O)C(=O)Nc1c5ccc2c1C(=O)CC(C)(C)O2 (some centres not stated),118.3*,9.5,-0.4,7.5,-0.183
COc1cccc(-c2cc(NCc3ccc4c(c3)OCO4)nc(N)n2)c1,94.6*,-0.8,-24.5,u,0.0155
C[C@@H]1CN([C@@H](C)CO)C(=O)c2cc(NC(=O)Cc3cn(C)c4ccccc34)ccc2O[C@@H]1CN(C)Cc1ccncc1,31.5,23.4,-2.7,20.0,0.774
COc1cc(C(=O)Nc2cccc(-c3nc4ncccc4o3)c2)cc(OC)c1OC,34.3,-41.0,x,x,x
COc1ccc(S(=O)(=O)Nc2ccc3c(c2)C(=O)N([C@H](C)CO)C[C@H](C)[C@@H](CN(C)Cc2ccc(C(F)(F)F)cc2)OCCCC[C@@H](C)O3)cc1,u,37.0,x,16.9,0.144
C[C@@H]1CN([C@H](C)CO)C(=O)Cc2cc(NC(=O)Nc3ccc(C(F)(F)F)cc3)ccc2O[C@H]1CN(C)Cc1ccccc1,65.3,11.6,-4.2,16.5,0.0297
O=C(COc1ccc2ccccc2c1)Oc1ccc(C(=O)c2ccccc2)cc1,-11.4,-9.1,1.2,x,-0.185
COc1ccccc1-n1nnnc1SCC(=O)Nc1ccccc1C,-6.3,-0.4,-1.4,x,x
Cc1ccc(S(=O)(=O)Nc2ccccc2CNc2cnc3ccccc3c2)cc1,59.9,57.2,x,x,x
C[C@H]1CN([C@@H](C)CO)C(=O)c2cc(NC(=O)CCC(F)(F)F)ccc2O[C@H]1CN(C)Cc1ccc(C(=O)Nc2ccccc2N)cc1,105.7*,5.1,-2.5,x,0.117
Cc1onc(-c2ccccc2)c1C(=O)Nc1cccc(S(=O)(=O)N(C)C)c1,8.9,1.7,x,x,x
C=C1C(=O)O[C@H]2C1CCC(C)=C1C(=O)C=C(C)[C@@]12O (some centres not stated),105.9*,10.2,-4.5,6.5,0.177
CS(=O)(=O)N(CC(=O)Nc1ccc(Br)c(Cl)c1)c1ccc(F)c(Cl)c1,31.6,2.3,-6.5,x,x
CC1(C)CC[C@]2(C(=O)O)CC[C@]3(C)C(=CCC4[C@@]5(C)CC[C@H](O[C@@H]6O[C@H](CO)[C@@H](O)[C@H](O)[C@H]6O)C(C)(C)C5CC[C@]43C)[C@@H]2C1 (some centres not stated),120.3*,45.2,-10.0,89.1*,-0.527
C[C@H]1CN([C@@H](C)CO)C(=O)c2cc(NC(=O)Nc3cccc4ccccc34)ccc2O[C@@H]1CN(C)Cc1ccncc1,6.8,11.4,-2.4,x,0.19
Cc1ccc(-c2nn(CC(=O)Nc3ccc(C)cc3C)c(=O)c3ccccc23)cc1,110.5*,11.9,-3.0,x,x
CC(=O)Nc1ccc(C(=O)Nc2ccc(S(=O)(=O)Nc3nccs3)cc2)cc1,-18.2,4.6,2.7,x,x
O=C1/C(=C\c2c[nH]c3ccccc23)C(c2ccccc2)Oc2ccccc21 (configuration not stated),120.8*,50.8,1.0,x,-0.102
COc1ccc(C(=O)N(CCCCN2C(=O)c3ccccc3C2=O)c2ccc(C)cc2)cc1,27.0,-21.7,-1.2,x,-0.37
COc1ccc(NC(=O)N(C)C[C@@H]2Oc3c(NC(=O)Nc4ccc(C(F)(F)F)cc4)cccc3C(=O)N([C@@H](C)CO)C[C@H]2C)cc1,93.4*,26.9,-3.5,-76.4,0.148
CCOC(=O)c1c(NC(=O)CN2C(=O)c3cccc4cccc(c34)C2=O)sc2c1CCC2,10.2,7.5,4.5,x,x
C[C@@H]1CN([C@@H](C)CO)C(=O)c2cccc(NC(=O)Nc3ccc(F)cc3)c2O[C@H]1CN(C)Cc1ccc(C(F)(F)F)cc1,102.6*,45.6,-6.7,-12.2,0.623
O=C(Oc1cc(=O)oc2c1c(=O)n1c3c(cccc23)CC1)c1ccccc1,139.9*,-7.9,-1.1,-54.6,-0.851
Cc1ccc2nc(SCC(=O)NCc3ccccc3)[nH]c2c1,12.3,-7.7,1.7,x,x
CCOC(=O)CNC(=O)c1cc(-c2ccccn2)nc2c(C)c(Cl)ccc12,96.9*,-24.3,x,x,x
SMILES,NOMO-1 viab,MITF inhib,PD-1 reversal,Hedgehog inh,YB-1 expr inh
N=c1oc2ccc3ccccc3c2cc1C(=O)Nc1ccccc1,114.6*,10.6,-0.3,4.0,-0.575
Cc1cc(C(=O)Nc2cccc3c2O[C@@H](CN(C)Cc2ccc(Cl)c(Cl)c2)[C@@H](C)CN([C@H](C)CO)C3=O)n(C)n1,92.3*,26.4,-6.2,49.0,0.385
COc1cccc(NC(=O)CNC(=O)c2ccco2)c1,35.3,-47.5,0.5,x,x
O=C(CSc1nnc(-c2ccncc2)n1-c1ccccc1)c1c[nH]c2ccccc12,5.5,-2.4,2.5,x,x
C[C@@H]1C[C@@H]2O[C@H]2/C=C/C=C\C(=O)Cc2c(Cl)c(O)cc(O)c2C(=O)O1,118.3*,3.4,-7.2,42.6,0.639
C[C@@H]1CN([C@H](C)CO)C(=O)Cc2cc(NC(=O)Nc3ccc(C(F)(F)F)cc3)ccc2O[C@@H]1CN(C)S(=O)(=O)c1ccc(Cl)cc1,15.5,16.0,0.1,-2.5,0.117
COc1cccc2cc(C(=O)C3C(=O)C(=O)N(CCN4CCOCC4)C3c3cccc(Cl)c3)oc12 (configuration not stated),24.6,13.9,-2.3,x,x
O=C1c2c(O)cc(O)cc2O[C@@H](c2ccc(O)cc2)[C@H]1[C@@H]1C(=O)c2c(O)cc(O)cc2O[C@H]1c1ccc(O)cc1,58.1,-5.4,-17.9,72.1*,-0.592
COc1ccc(Cl)cc1N1CCN(CCNC(=O)Nc2ccccc2C)CC1,39.9,3.9,x,x,x
C[C@H](CO)N1C[C@H](C)[C@@H](CN(C)Cc2ccc3c(c2)OCO3)Oc2c(NC(=O)Nc3ccc4c(c3)OCO4)cccc2C1=O,48.7,-35.1,-3.6,-49.9,0.0618
C[C@H]1CN([C@@H](C)CO)C(=O)Cc2cc(NC(=O)Nc3ccc(C(F)(F)F)cc3)ccc2O[C@@H]1CN(C)C(=O)Nc1ccc(C(F)(F)F)cc1,11.6,29.7,2.7,24.1,0.0888
C[C@@H]1CN([C@@H](C)CO)C(=O)c2cccc(NC(=O)CCCCCC(=O)Nc3ccccc3N)c2O[C@H]1CN(C)Cc1ccc(Cl)c(Cl)c1,137.8*,79.9,-3.0,x,-0.0236
Cc1ccc([N+](=O)[O-])cc1N(CC(=O)Nc1ccc(I)cc1)S(C)(=O)=O,120.8*,10.5,-0.2,x,x
C[C@H]1CN([C@@H](C)CO)C(=O)c2cccc(NS(=O)(=O)c3ccccc3)c2O[C@H]1CN(C)Cc1ccc(C(=O)Nc2ccccc2N)cc1,119.6*,10.9,0.1,x,0.0626
C[C@@H]1CN([C@@H](C)CO)C(=O)c2cccc(NC(=O)CCCCCC(=O)Nc3ccccc3N)c2O[C@@H]1CN(C)S(=O)(=O)c1ccc(F)cc1,92.5*,-1.1,0.6,x,0.212
CC(=O)OCOC(=O)CN(CC(=O)OCOC(C)=O)c1ccccc1OCCOc1ccccc1N(CC(=O)OCOC(C)=O)CC(=O)OCOC(C)=O,112.7*,10.8,x,17.5,0.47
